According to the supplement of paper PMC3334620:
Whole data set: some 33,000 sequences, median “E-score (-0.5 to 0.5)” near -0.043, cut for the highest 2% near 0.37. For the sample, the highest values were picked, then their nearest neighbours and some sequences at random.

Molecular target: T1, Upc2 (UniProt Q12151)
T1 sequence: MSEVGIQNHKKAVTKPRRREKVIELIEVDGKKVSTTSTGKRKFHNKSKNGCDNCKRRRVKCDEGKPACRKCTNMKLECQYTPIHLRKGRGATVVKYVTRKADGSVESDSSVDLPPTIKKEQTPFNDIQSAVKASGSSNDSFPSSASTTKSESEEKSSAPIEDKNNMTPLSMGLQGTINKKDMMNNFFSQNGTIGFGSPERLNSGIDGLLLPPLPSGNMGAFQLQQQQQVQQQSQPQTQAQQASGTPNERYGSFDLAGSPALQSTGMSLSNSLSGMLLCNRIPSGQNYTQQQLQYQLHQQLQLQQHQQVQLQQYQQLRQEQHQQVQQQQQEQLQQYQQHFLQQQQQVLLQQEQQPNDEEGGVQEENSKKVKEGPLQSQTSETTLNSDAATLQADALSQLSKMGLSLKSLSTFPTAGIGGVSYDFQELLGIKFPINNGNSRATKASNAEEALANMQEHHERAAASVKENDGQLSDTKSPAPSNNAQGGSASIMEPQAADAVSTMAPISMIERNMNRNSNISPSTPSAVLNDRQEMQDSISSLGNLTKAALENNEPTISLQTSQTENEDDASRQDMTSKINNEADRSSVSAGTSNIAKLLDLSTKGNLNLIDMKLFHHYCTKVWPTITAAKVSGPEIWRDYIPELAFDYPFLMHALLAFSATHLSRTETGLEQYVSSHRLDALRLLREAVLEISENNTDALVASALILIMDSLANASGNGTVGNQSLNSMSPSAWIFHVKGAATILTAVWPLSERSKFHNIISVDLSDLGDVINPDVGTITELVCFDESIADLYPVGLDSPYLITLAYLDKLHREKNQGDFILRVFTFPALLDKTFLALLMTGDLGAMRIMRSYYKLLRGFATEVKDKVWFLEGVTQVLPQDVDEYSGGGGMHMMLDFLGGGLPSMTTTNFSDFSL
Assay: PBM E-score (8-mer binding enrichment) (E-score (-0.5 to 0.5)); higher = stronger / more preferred TF binding
Settings: protein concentration: 200 nM; construct: GST-full length
Method: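 Universal 'all 10-mer' protein binding microarrays (Agilent AMADID 015681) probed with GST-tagged S. cerevisiae TFs (full-length or DBD) made by in vitro transcription/translation (PURExpress), about 100-200 nM. Bound TF was detected with fluorescent anti-GST. Each ungapped 8-mer (which stands for itself and its reverse complement) is scored by the PBM enrichment score (E-score), a modified Wilcoxon-Mann-Whitney statistic from -0.5 to +0.5, computed with the Universal PBM Analysis Suite. Scale: above 0.35 generally sequence-specific binding.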

Sequence	PBM E-score
CTCGTAGC	0.4
GATCAATC	-0.104
CTACGCTA	-0.04
ACGATTCA	0.328
ACTAAGAA	-0.0494
ACGAGGGA	0.364
AGGAGGCG	-0.326
ACGACTCA	0.29
AGTTTATC	0.115
CATCTTGG	-0.305
CTGTACCA	-0.134
CCTTCGTA	0.441
ACCTTGGG	-0.219
CTGAACTA	-0.104
GGCAAGGA	-0.205
GGCGTAAA	0.279
CGTACCAA	0.392
AGCGAGAG	0.229
ACACTGTA	0.106
AATATCTG	-0.124
CCTGGCAA	-0.125
AAACGGCC	0.359
ATCTAAGA	-0.179
CGTTCAAA	0.369
ACTCTAGC	-0.12

Sequence	PBM E-score
AGGAACGC	0.114
AGGAGCCG	-0.224
CACGAACG	0.343
CCGCATAA	0.121
ACACGAGC	0.273
ACGTGCTA	0.207
ATACGAAT	0.459
GCACGAAA	0.127
TGTAAAAA	-0.0321
ACCGATTG	0.0763
AATAAACT	-0.0754
ACGTAAAG	0.308
AACGTATG	0.239
GGATACCA	-0.0879
ACCGAAGT	0.147
GCACTGGA	-0.0891
GAAGAAAC	0.0334
ATAGGTCC	-0.132
CCATTCTA	-0.068
CCTTAACG	0.38
CCGGTACG	0.421
AGCGTATC	0.166
ATAACGAA	0.197
AGATACGG	0.307
CAGTGCAC	-0.136

Sequence	PBM E-score
AGAAACGG	0.217
ACGTACGG	0.354
CCCGTATC	0.339
AACAGATT	-0.0821
CCTATGCC	-0.13
ACGAGGCG	0.4
CGCCCAAG	-0.0616
CGATTTGC	-0.0413
CGTTTGAG	0.396
CCGTCGGA	0.0146
CAAGTAAA	0.0181
CAAACGTA	0.259
TACGAAAA	0.411
CACGAAGC	0.017
ATACGGAC	0.394
CTTAACGC	0.17
ACGGTACC	0.0672
AGCTTTTA	0.163
ATATAATC	-0.158
TATGCGCA	0.0561
AATCGATT	0.128
GAATACGC	0.175
AAGATCAT	0.0203
ACGAGACC	0.347
TTCGAGAA	0.109

Sequence	PBM E-score
GATGAAAA	0.0354
CGCCCTAG	-0.158
CCGCATAC	0.197
AGCGATAT	0.206
AAAGCATC	0.0386
CCAATGGC	-0.226
TCGTTAAA	0.466
CGCATACC	0.212
AGCAAGGA	-0.0783
ATACTCAT	-0.111
AGTTCAGC	-0.205
GTCGGTTA	0.337
CGCTCGTC	0.127
ATGGTATC	0.15
AAATGGCG	-0.0033
CAAGCCTA	-0.0953
CGCTACGC	0.136
ACTATGAA	-0.0506
AGTACGGC	0.299
GAGGTTTA	0.0651
CCGTTCAC	0.291
AAATCGTC	0.14
CGATCGTA	0.437
CTCTCAAG	-0.308
AACCATAA	-0.0292

Sequence	PBM E-score
ACGAGGTG	0.367
AAATCTAA	-0.16
CTGGGTAA	-0.00044
ATCCACCC	-0.179
GTACGAGA	0.472
ATGTACGG	0.373
GCGGTATA	0.151
AAACGGGC	0.395
ACGATTTG	0.28
AGGTCGTA	0.451
GAGCACAA	-0.0319
AGGTTAGC	-0.3
TGCGAGCA	0.21
ATCGCAGC	0.085
ATTGTACC	0.115
CTTGAAGC	-0.183
AGGTACGA	0.47
ATAGATCC	-0.0535
ATTTTACC	0.00835
CCTGTACC	-0.0294
CCCCATAC	0.174
ATCATACG	0.383
ATTCTAAA	0.155
GCGACGCA	0.108
AAATACGA	0.449

Sequence	PBM E-score
TGCATGAA	0.0372
CTCTCGTC	0.0223
CGTCGTCA	0.055
AAACGGAG	0.34
AAACGACC	0.458
AATTCGTA	0.433
AGTACCAC	-0.0837
CGGGTACG	0.43
ATTTCTAA	-0.105
AAAGAATA	0.091
AACGTACA	0.266
CTACGGCC	-0.0664
ACAAGGTA	0.104
CCTCACGA	-0.219
ACTCAGTA	0.18
CCAACGAG	0.091
CCTGAAGC	-0.175
CGTGATTA	0.0822
AATTTACG	0.335
GACGATAC	0.124
CATTGGTA	-0.184
AAACAGGA	-0.139
ACAGTACC	-0.176
ACGACACC	0.374
AGGATAGG	-0.0689

Sequence	PBM E-score
GGGAACCA	-0.165
GCTGTGAC	0.111
GCCAAACA	-0.0676
CGATATGC	0.149
AGCTCTCA	-0.214
CGAAGCAC	-0.0203
CAATAAGG	-0.351
CTACGAAC	0.333
GTGGACAC	-0.158
TAAACGCA	0.399
ACGAGCTA	0.394
CGGAAGCC	-0.0575
AAGGCACC	-0.24
CGTACATC	0.352
GTTGTCAA	-0.00594
CGCTTACC	0.301
CACGAGGC	0.116
AGACGATA	0.138
GCTTACGA	0.421
CGTACGAA	0.444
CTAGGGAA	-0.179
CCTAAACG	0.472
CCTTACGC	0.193
CTCAACAC	-0.0233
AGTTGTTC	0.127

Sequence	PBM E-score
CTGTATAC	0.281
TGACGAAA	0.00712
ACTTTACT	-0.151
CATACGGG	0.367
CCCTGTAG	-0.234
AACGCAAT	0.138
GGGTACCA	-0.275
AGTTGATA	-0.0653
AATGTCGC	0.0832
CCAATCCG	-0.0814
GCACGTAC	0.227
ACCGTAGA	0.178
GTATAAAC	0.4
TGTACGAA	0.479
ATTTAGAA	-0.14
CCGGAACC	-0.113
AATACGTC	0.0421
AGTACGGA	0.224
TCAGTCCA	-0.272
CCGTATCG	0.319
CGTACCAG	0.39
GGTACGTA	0.313
ACCACGTG	0.0941
AGTCGTCC	-0.111
ACTGACTC	-0.192

Sequence	PBM E-score
CGTATACA	0.474
CGCACTAC	-0.0438
TTTAGAAA	0.133
CTCGCCCA	-0.102
CACGATGA	0.169
ATCATACC	-0.02
CCGATACC	-0.00432
CCTAGGAG	-0.273
CAATCGTA	0.4
AATATACA	0.0677
ACGAGAAG	0.277
GAACGGGC	0.291
ATACGGAT	0.357
ATGCCAAC	0.0593
AGCGATTC	0.181
ACGTTTAT	0.313
ATGGGTTA	-0.00164
GGCTCGAA	-0.0434
GGGTATAA	-0.0582
CGGTCGTA	0.442
AACGAACT	0.371
CAAATAGA	-0.0516
ACTACCAG	-0.0238
ACACGGTG	-0.0718
GTTAACGA	0.442

Sequence	PBM E-score
GAAAGCCA	-0.231
CTCCGTAC	0.376
ACCGCCAG	-0.0637
CGGTACGA	0.474
ATCTAGCA	-0.206
AACGAGGG	0.43
TACGAACA	0.452
ATACGGAG	0.411
ATTACGAG	0.378
CCTTAGCA	-0.336
CTACAACC	0.0888
ACTGTCCA	-0.0712
CCGGTTAG	0.0696
GTGTACTA	0.127
ACGAAGGG	0.287
GACGAGCC	-0.00056
AGATCGTC	-0.141
AGTACGAT	0.345
CTCGCATA	0.363
CGGATACC	0.0516
GCAAACGC	0.25
AGCTATGG	-0.158
AGTACGAC	0.409
TACGAGTA	0.453
CGTAACGA	0.374

Sequence	PBM E-score
TACGAGCA	0.465
ACTCGGTC	0.0379
AAACGACA	0.479
ACGTCGTC	0.206
GCAACTGA	0.0086
AAGGTGGC	-0.0337
AACGATTG	0.391
ATTACCAA	-0.131
AGCTCACT	-0.138
AACGAAAA	0.368
ACACGACC	0.154
ACGTATTG	0.209
ACACGCGT	0.152
TAACGAAA	0.334
CCTGAACA	-0.0282
AACCCTCT	-0.202
CAAACGAC	0.464
ACTTCGTG	0.0872
CCGCTGGA	-0.0874
CCGACAGG	-0.0268
ATCGTATG	0.455
CCGTATGC	0.356
AATGGTGT	-0.0602
GGTACAGA	-0.0181
CATACGAA	0.466

Sequence	PBM E-score
CGCTGGAA	-0.186
ATGATCTA	-0.00479
ATTGGATG	0.03
CGTATGTC	0.353
AAAAGGGA	-0.2
GCTATGCC	-0.282
ACCGTATG	0.381
GATTCCCC	-0.214
CCGTAAGA	0.21
AAACGAGT	0.477
GGTAACGA	0.346
AAACGATA	0.459
CACGAAGG	0.00451
TCTACGAA	0.335
GGATCGTA	0.422
ATATACCG	0.194
AATGGGCA	-0.00586
CCAAGTGG	-0.186
CTTCGATC	0.0841
GCTGCAGC	-0.125
GGTCCACA	-0.166
AGAAGAAG	-0.0336
CTGAACGC	0.121
CAATGGCG	-0.141
ACGACTCT	0.319

Sequence	PBM E-score
CATATACA	0.05
CTACGGAA	0.0194
AACATACT	0.0309
CTCGTTGA	0.313
AAGTCGTG	-0.0736
CCAAACGA	0.476
AGCCGTAG	-0.0316
GTAAACGA	0.491
TGCAAGAA	-0.0985
CGTTCGTA	0.45
CCAAGCTA	-0.182
GGCCAACC	-0.0824
ATACGGTA	0.406
AACGAGGT	0.448
TCGAACGA	0.368
AAGGAATT	-0.215
AACCGAGC	0.325
AAGGCCGT	0.244
TGAACGCA	0.189
CCGTCGTA	0.457
CTTTCTCA	0.0661
GGACGAAA	-0.0427
GGTATATA	0.152
CCGGCTAA	-0.199
CTTTCGTA	0.416

Sequence	PBM E-score
AAGGACGT	0.0675
CTCTTCCA	-0.0797
CAAACGCA	0.258
CCCTATAC	0.342
GTGTATAA	0.138
AAGTATAT	0.104
GGAACTGA	-0.0729
AGAGATGA	-0.204
AACGAAGA	0.424
CGGGCTAG	-0.117
AACCGGTT	0.107
AGTGCCAT	-0.133
CCTGAGAA	-0.0858
ACACGAAC	0.216
CGTACGAG	0.465
AATACGGC	0.291
AGTTCAAC	0.00196
CTAACGAG	0.343
AAGCTAGA	-0.166
GGGAACAA	0.0652
GCTCGTAC	0.477
